{
  "source": "paper PMC7862700",
  "about": "“An all-to-all approach to the identification of sequence-specific readers for epigenetic DNA modifications on cytosine”",
  "test_in_all_cases": "DAPPL (digital affinity profiling via proximity ligation, sequencing); 10 mM Tris-HCl pH 7.5, 50 mM NaCl, 1 mM DTT, 4% glycerol, room temperature, 30 min; GST-TFs on glutathione beads, 16-mer random dsDNA library, 0.1% formaldehyde crosslink after washing; high values mean tight binding",
  "key": {"[1]": {"target": "T1, FEV (Homo sapiens, UniProt Q99581 1-238)", "T1 sequence": "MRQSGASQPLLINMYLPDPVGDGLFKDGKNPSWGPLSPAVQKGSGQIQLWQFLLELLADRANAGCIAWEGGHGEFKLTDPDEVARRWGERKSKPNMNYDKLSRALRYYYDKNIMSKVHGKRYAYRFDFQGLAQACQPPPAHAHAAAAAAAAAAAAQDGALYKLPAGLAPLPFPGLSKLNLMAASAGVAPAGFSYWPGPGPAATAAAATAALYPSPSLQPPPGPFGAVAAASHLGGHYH", "conditions": "protein: recombinant; tags: N-terminal GST; dsDNA, one strand shown", "summary_of_the_method": "(§1)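 In yeast, human transcription factors were expressed with a GST fusion, then pulled down on glutathione beads and given DNA barcodes. Pooled with a tag-only sample, they were exposed to 200 nmole of a 16-mer random double-stranded DNA library (Tris/NaCl/DTT/glycerol buffer, room temperature, 30 min), washed, crosslinked with 0.1% formaldehyde, proximity-ligated using BsaI/T4 ligase for 1 h at 37 °C, PCR-amplified and read on an Illumina NextSeq500. Each hexamer's frequency of reads for a factor, divided by the matching frequency for the tag-only sample, gives the binding signal.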"}, "[2]": {"target": "ETV5 (Homo sapiens, UniProt P41161 1-510)", "sequence (P41161 whole entry)": "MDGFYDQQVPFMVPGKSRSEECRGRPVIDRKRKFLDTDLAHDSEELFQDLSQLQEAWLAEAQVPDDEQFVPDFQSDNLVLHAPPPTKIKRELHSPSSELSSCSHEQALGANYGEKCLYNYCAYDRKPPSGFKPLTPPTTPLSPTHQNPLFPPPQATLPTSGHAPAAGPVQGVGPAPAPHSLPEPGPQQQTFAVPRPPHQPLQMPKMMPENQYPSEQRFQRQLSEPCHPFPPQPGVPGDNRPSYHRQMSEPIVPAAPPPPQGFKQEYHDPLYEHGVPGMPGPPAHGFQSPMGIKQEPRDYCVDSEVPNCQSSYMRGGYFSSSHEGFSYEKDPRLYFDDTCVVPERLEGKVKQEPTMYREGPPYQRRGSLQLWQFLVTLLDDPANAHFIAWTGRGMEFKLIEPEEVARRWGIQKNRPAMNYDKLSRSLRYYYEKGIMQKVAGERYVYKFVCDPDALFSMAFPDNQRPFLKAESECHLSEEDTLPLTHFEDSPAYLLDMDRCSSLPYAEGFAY", "conditions": "protein: recombinant; tags: N-terminal GST; dsDNA, one strand shown", "summary_of_the_method": "as §1"}, "[3]": {"target": "HSF1 (Homo sapiens, UniProt Q00613 1-529)", "sequence (Q00613 whole entry)": "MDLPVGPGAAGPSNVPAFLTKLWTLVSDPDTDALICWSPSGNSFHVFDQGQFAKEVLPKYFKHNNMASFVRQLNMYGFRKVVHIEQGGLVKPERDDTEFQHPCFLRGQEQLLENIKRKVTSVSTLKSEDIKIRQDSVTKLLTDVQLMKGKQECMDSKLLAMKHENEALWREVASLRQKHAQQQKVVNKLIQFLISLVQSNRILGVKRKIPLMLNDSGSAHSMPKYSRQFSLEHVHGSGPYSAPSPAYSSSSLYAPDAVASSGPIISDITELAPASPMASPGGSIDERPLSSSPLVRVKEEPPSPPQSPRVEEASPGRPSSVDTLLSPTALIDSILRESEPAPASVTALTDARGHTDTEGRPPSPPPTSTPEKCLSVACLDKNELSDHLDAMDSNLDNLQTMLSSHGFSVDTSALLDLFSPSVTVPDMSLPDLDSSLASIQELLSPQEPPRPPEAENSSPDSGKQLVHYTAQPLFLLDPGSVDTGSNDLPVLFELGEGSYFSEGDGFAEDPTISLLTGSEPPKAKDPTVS", "conditions": "protein: recombinant; tags: N-terminal GST; chain copies: 3; dsDNA, one strand shown", "summary_of_the_method": "as §1"}, "[4]": {"target": "T2, SPIC (Homo sapiens, UniProt Q8N5J4 1-248)", "T2 sequence": "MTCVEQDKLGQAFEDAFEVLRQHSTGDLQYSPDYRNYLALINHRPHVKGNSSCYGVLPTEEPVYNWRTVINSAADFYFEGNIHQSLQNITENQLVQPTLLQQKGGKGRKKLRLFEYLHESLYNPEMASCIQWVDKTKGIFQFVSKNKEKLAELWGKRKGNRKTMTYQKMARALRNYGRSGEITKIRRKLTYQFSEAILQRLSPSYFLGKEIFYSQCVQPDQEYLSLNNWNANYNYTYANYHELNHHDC", "conditions": "protein: recombinant; tags: N-terminal GST; dsDNA, one strand shown", "summary_of_the_method": "as §1"}, "[5]": {"target": "ELF4 (Homo sapiens, UniProt Q99607 1-663)", "sequence (Q99607 whole entry)": "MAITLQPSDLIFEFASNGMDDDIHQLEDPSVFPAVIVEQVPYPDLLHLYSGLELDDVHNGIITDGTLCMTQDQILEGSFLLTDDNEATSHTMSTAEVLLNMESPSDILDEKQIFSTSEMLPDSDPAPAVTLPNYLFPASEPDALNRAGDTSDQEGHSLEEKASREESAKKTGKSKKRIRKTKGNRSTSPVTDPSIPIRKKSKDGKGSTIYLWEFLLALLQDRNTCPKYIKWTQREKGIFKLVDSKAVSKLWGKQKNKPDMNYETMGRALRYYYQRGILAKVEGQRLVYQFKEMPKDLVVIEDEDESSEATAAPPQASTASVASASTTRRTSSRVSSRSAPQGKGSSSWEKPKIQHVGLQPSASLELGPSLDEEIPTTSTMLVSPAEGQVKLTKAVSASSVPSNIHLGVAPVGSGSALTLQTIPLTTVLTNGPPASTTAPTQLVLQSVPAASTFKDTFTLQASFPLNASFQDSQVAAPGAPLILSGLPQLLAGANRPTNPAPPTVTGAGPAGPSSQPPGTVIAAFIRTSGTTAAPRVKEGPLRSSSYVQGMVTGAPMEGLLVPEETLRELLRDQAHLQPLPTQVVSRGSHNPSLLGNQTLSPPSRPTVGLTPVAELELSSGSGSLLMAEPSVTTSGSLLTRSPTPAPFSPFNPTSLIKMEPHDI", "conditions": "protein: recombinant; tags: N-terminal GST; dsDNA, one strand shown", "summary_of_the_method": "as §1"}, "[6]": {"target": "T3, ELK4 (Homo sapiens, UniProt P28324-2 1-405)", "T3 sequence": "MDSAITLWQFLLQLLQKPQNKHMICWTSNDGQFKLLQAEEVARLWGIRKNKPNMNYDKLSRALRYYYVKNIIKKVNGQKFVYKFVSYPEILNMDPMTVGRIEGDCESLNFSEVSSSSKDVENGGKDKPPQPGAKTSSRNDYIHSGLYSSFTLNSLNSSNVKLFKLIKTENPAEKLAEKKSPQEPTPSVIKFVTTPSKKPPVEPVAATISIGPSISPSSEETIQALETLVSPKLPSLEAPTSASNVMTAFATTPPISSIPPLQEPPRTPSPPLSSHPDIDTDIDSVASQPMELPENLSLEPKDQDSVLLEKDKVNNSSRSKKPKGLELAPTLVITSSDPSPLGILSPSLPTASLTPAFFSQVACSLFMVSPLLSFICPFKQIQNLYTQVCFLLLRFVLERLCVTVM", "conditions": "protein: recombinant; tags: N-terminal GST; dsDNA, one strand shown", "summary_of_the_method": "as §1"}, "[7]": {"target": "T4, ETV2 (Homo sapiens, UniProt O00321 1-342)", "T4 sequence": "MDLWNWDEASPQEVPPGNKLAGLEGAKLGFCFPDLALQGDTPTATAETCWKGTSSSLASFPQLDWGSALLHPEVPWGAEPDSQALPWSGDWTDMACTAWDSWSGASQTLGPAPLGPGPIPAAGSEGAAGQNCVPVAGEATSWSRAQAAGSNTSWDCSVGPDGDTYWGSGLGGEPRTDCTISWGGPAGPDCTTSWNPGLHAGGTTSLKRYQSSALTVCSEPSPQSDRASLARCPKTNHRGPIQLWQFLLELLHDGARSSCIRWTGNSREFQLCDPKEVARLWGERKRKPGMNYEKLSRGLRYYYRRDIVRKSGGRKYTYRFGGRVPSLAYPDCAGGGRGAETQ", "conditions": "protein: recombinant; tags: N-terminal GST; dsDNA, one strand shown", "summary_of_the_method": "as §1"}, "[8]": {"target": "T5, ELF3 (Homo sapiens, UniProt P78545 1-371)", "T5 sequence": "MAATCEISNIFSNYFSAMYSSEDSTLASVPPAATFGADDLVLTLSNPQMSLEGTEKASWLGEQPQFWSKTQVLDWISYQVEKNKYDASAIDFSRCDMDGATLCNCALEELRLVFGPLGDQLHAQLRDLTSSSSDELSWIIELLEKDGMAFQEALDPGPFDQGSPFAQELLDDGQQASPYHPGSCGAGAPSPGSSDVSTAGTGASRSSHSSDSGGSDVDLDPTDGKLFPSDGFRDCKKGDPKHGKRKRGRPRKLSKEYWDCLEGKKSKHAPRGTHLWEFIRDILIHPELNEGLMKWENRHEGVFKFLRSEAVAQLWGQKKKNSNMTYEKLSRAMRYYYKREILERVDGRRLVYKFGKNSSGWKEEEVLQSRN", "conditions": "protein: recombinant; tags: N-terminal GST; dsDNA, one strand shown", "summary_of_the_method": "as §1"}, "[9]": {"target": "CRX (Homo sapiens, UniProt O43186 1-299)", "sequence (O43186 whole entry)": "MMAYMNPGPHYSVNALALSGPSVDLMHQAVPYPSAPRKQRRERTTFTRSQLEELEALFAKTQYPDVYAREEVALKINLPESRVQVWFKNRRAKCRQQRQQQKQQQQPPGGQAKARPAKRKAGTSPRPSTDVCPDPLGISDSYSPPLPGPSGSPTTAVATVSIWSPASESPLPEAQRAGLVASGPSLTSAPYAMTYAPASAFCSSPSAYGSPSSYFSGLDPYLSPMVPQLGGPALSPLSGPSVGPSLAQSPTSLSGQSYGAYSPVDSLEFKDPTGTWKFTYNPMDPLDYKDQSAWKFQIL", "conditions": "protein: recombinant; tags: N-terminal GST; dsDNA, one strand shown", "summary_of_the_method": "as §1"}, "[10]": {"target": "ETV1 (Homo sapiens, UniProt P50549 1-477)", "sequence (P50549 whole entry)": "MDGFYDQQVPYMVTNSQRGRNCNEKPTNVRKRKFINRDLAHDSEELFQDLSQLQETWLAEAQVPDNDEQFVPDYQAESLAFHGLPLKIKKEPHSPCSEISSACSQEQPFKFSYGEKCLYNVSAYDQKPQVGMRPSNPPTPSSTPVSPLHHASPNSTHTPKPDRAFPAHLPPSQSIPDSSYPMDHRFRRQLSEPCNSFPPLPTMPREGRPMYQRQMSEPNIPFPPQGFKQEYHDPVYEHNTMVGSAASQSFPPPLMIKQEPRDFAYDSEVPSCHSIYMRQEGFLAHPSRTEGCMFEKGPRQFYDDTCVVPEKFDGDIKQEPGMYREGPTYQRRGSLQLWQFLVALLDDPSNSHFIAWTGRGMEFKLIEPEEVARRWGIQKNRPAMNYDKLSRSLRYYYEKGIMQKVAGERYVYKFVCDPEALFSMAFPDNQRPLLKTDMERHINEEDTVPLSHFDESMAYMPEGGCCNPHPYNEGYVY", "conditions": "protein: recombinant; tags: N-terminal GST; dsDNA, one strand shown", "summary_of_the_method": "as §1"}},
  "data": [
    {"sequence": "AAATCA", "values": [
      {"measurement": "binding signal", "setting": "[1]", "result": "1.2 fold enrichment (6-mer frequency, TF over GST control)"},
      {"measurement": "binding signal", "setting": "[2]", "result": "1.26 fold enrichment (6-mer frequency, TF over GST control)"},
      {"measurement": "binding signal", "setting": "[3]", "result": "1.17 fold enrichment (6-mer frequency, TF over GST control)"},
      {"measurement": "binding signal", "setting": "[4]", "result": "1.18 fold enrichment (6-mer frequency, TF over GST control)"},
      {"measurement": "binding signal", "setting": "[5]", "result": "1.24 fold enrichment (6-mer frequency, TF over GST control)"},
      {"measurement": "binding signal", "setting": "[6]", "result": "1.23 fold enrichment (6-mer frequency, TF over GST control)"},
      {"measurement": "binding signal", "setting": "[7]", "result": "1.39 fold enrichment (6-mer frequency, TF over GST control)"},
      {"measurement": "binding signal", "setting": "[8]", "result": "1.27 fold enrichment (6-mer frequency, TF over GST control)"},
      {"measurement": "binding signal", "setting": "[9]", "result": "1.33 fold enrichment (6-mer frequency, TF over GST control)"},
      {"measurement": "binding signal", "setting": "[10]", "result": "1.18 fold enrichment (6-mer frequency, TF over GST control)"}
    ]}
  ]
}
